Assay results taken from PubChem BioAssay (NCATS).
“And” between values parts separate entries of the source, which are not always exact repeats. Equal entries are not always repeated. Values without a mark were called inactive. Inconclusive results are not listed. Where a call stands in place of a potency, no number is given. The source made the active and inactive calls. Unless noted, the call rests on the fitted dose curve; in most records, active means well fitted curve in the direction sought with a large enough effect; inconclusive means small, poorly fitted or top-dose-only effect, or another doubt; inactive means no such curve, though single readings can be large; an effect the other way counts as inactive or inconclusive.

What was measured:
[1] = Cell Viability - MRC5 (AID 434; calls by dose curve;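 further: potency means the concentration at half of the fitted maximal effect; cells exposed to compound for 40 hours at 37 °C; potency reflects cytotoxicity seen as loss of intracellular ATP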); conditions: MRC5 lung fibroblast viability, qHTS
In short: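 qHTS cytotoxicity in human lung fibroblast MRC5 cells; 40 hr treatment, 37 °C; cellular ATP by luciferase luminescence; DMSO = 0%, 100 uM tamoxifen = 100% inhibition; Hill-fit AC50.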

[2] = Cellular Toxicity (caspase-3) HepG2 (AID 654);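 further: cells exposed to compound for 16 hours before reading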
In short: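 Cells plated 5 hr at 37 °C, compound added, incubated 16 hr at 37 °C. Caspase-Glo 3/7 reagent followed, 20 min at room temperature, then luminescence read. Activation scored as signal increase; AC50 from Hill fit.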

[3] = MultiTox-Fluor Cytotoxicity Assay - LYMP1-001 - Dead Cells (AID 946)
In short: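 LYMP1-001 lymphoblastoid cells (2500/well) treated 16 h at 37 C. Dead-cell protease cleavage of bis-AAF-R110 read at Ex/Em 485/520. Normalized to DMSO and 15 uM tetraoctylammonium bromide; AC50 from Hill fits.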

[4] = Cell Viability - LYMP2-003 (AID 965);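 further: cells exposed to compounds for 24 h before reading; nearly all actives have a fitted effect of over 50% in size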
In short: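 CellTiter-Glo luminescence quantified ATP loss after 24 h compound treatment of LYMP2-003 lymphoblastoid cells at 37 C. Titration series were fitted with the standard Hill equation to give AC50.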

[5] = Cell Viability - LYMP2-010 (AID 981); further: nearly all actives have a fitted effect of over 55% in size; further: potency means the concentration at half of the fitted maximal effect
In short: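 Luminescent ATP signal (CellTiter-Glo) served as the viability read-out. Cells of the human lymphoblastoid line were treated with compound over a concentration range for 24 hours at 37 C, and AC50 values came from Hill-equation modeling.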

[6] = Cell Viability - LYMP2-026 (AID 989); further: nearly all actives have a fitted effect of over 50% in size
In short: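 Luminescent ATP signal (CellTiter-Glo, 30 min room temperature) measures viable lymphoblastoid cells after 24 hr compound treatment at 37 C. Decreased ATP reflects acute toxicity; AC50 values come from Hill-equation modeling.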

[7] = molecular target: Vitamin D3 receptor (Homo sapiens) (UniProt P11473); assay: qHTS assay for small molecule antagonists of vitamin D receptor signaling (AID 588541; calls by dose curve;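 further: receptor activated by calcitriol during compound treatment; series mostly up to about 77 µM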)
In short: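 Antagonist-mode beta-lactamase reporter assay: HEK293T VDR-UAS-bla cells were exposed to titrated compound alongside 1-alpha,25-dihydroxyvitamin D3 at 3 nM final for 16 h. Values were normalized to the 50 nM agonist control and DMSO basal, with IC50 and efficacy from Hill equation fits.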

[8] = molecular target: Vitamin D3 receptor (Homo sapiens) (UniProt P11473); assay: qHTS assay for small molecule agonists of vitamin D receptor signaling (AID 588543; calls by dose curve)
In short: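 Agonist-mode beta-lactamase reporter: HEK293T VDR-UAS-bla cells in charcoal-stripped 2% FBS, compound series 16 h 37 C, CCF4 2 h RT. EC50 from Hill fit, scaled against DMSO and 50 nM calcitriol control.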

[9] = molecular target: Retinoic acid receptor RXR-alpha (Homo sapiens) (UniProt P19793); assay: qHTS assay for small molecule agonists of retinoid X receptor alpha signaling (AID 588544; calls by dose curve)
[10] = molecular target: Thyroid hormone receptor beta (Homo sapiens) (UniProt P10828); assay: qHTS assay for small molecule agonists of thyroid hormone receptor beta signaling (AID 588545; calls by dose curve)
In short: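 TR-UAS-bla GripTite HEK 293 cells (2500/well, medium with 2% charcoal/dextran FBS) were treated in agonist mode for 18 h at 37 C, titrated. Beta-lactamase was read by CCF4 ratio after 2 h; normalized to 10 nM T3 (100%) and DMSO, Hill-fitted for EC50 and efficacy.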

[11] = qHTS assay for small molecule disruptors of the mitochondrial membrane potential - 5 hr assay (AID 651755; calls by dose curve; further: nearly all actives have a fitted effect of over 40% in size)
In short: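 HepG2, 2,000 cells/well, overnight attach; cpd or DMSO 5 hr, 37C/5% CO2; Mito-MPS 30 min 37C; fluor 490/535 + 540/590 nm.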

[12] = qHTS assay for environmental chemicals that activate the Aryl hydrocarbon Receptor (AhR) signaling pathway (AID 651777); conditions: 1A2-DRE human hepatoma cells, luciferase, 24 h; activation: hits give high values; further: nearly all actives have a fitted effect of over 15% in size
In short: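 Following a 24 hr incubation with test chemicals at 37 C and 5% CO2, 1A2-DRE human hepatoma cells received One-Glo reagent; after 30 min at room temperature, luciferase output reflected CYP1A2 induction via AhR.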

[13] = qHTS assay for cell viability of the p53RE-bla HCT-116 cell line (AID 743292); further: nearly all actives have a fitted effect of over 55% in size
In short: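 After plating at 4,000 cells per well and a 5 h rest at 37 C, HCT-116 cells carrying p53RE-bla received test chemicals in DMSO. Sixteen hours later at 37 C, CellTiter-Glo was added and luminescence recorded following 30 min at room temperature.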

[14] = Cell Viability - LYMP2-013 (AID 970); further: nearly all actives have a fitted effect of over 55% in size; further: potency means the concentration at half of the fitted maximal effect
In short: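 qHTS; 2500 lymphoblastoid cells/well; 5 hr 37 C settle; cpd 24 hr 37 C; CellTiter-Glo, 30 min RT; luminescence. AC50 = Hill fit.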

[15] = Cell Viability - LYMP2-022 (AID 987); further: nearly all actives have a fitted effect of over 55% in size; further: potency means the concentration at half of the fitted maximal effect
In short: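 qHTS: human lymphoblastoid cells 2500/well; 5 hr 37 C; cpd added; 24 hr 37 C; CellTiter-Glo, 30 min RT; luminescence. AC50 via Hill fit; tetraoctylammonium bromide positive ctrl.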

Thyroid hormone receptor beta (Homo sapiens), sequence (P10828 whole entry, looked up): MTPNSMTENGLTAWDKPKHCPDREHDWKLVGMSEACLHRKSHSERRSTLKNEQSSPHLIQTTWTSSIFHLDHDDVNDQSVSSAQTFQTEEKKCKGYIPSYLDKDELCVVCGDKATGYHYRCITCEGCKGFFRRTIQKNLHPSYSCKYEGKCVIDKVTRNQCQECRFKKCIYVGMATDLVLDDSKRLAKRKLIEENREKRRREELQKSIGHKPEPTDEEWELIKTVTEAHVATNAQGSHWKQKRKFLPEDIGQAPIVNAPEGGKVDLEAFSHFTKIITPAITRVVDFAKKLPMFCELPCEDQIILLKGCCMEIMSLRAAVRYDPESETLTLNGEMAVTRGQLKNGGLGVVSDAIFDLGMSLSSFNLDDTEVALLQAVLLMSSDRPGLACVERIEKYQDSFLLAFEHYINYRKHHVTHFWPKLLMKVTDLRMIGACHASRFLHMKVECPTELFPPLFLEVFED
Retinoic acid receptor RXR-alpha (Homo sapiens), sequence (P19793 whole entry, looked up): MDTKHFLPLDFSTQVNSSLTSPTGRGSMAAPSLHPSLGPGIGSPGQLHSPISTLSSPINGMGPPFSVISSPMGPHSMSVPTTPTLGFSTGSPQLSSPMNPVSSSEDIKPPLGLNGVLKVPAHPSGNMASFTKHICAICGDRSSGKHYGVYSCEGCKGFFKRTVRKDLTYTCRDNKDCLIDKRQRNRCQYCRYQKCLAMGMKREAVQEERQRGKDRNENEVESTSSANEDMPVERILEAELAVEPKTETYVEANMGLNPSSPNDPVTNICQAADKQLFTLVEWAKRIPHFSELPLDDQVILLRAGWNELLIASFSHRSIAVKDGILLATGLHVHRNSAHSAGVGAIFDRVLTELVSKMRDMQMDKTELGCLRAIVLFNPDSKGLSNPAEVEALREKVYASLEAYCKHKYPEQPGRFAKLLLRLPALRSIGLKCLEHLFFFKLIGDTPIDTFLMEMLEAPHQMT
Vitamin D3 receptor (Homo sapiens), sequence (P11473 whole entry, looked up): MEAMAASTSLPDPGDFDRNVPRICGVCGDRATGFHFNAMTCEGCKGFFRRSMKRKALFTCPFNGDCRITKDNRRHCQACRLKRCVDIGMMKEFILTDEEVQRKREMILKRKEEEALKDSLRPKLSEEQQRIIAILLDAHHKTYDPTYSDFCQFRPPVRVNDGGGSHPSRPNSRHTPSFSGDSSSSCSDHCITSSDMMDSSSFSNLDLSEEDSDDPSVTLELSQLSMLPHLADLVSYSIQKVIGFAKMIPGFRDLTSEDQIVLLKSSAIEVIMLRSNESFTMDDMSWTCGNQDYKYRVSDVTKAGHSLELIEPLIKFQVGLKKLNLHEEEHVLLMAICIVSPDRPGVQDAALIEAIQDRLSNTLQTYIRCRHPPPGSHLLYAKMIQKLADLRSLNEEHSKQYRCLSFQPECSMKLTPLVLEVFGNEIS

| Compound | Potency [1] | outcome [2] | outcome [3] | Potency [4] | Potency [5] | Potency [6] | outcome [7] | outcome [8] | outcome [9] | Potency [10] | Potency [11] | activation [12] | Potency [13] | Potency [14] | Potency [15] |
| --- | --- | --- | --- | --- | --- | --- | --- | --- | --- | --- | --- | --- | --- | --- | --- |
| ClC(Cl)Br | > 92 µM | inactive | inactive | inactive | inactive | inactive | inactive | inactive | inactive | inactive | inactive | 0.136% | inactive | – | – |
| Nc1ccc(Cc2ccc(N)cc2)cc1 | > 92 µM | inactive | inactive | inactive | inactive | inactive | inactive | inactive | inactive | inactive | inactive | 1.41% and 1.54% | inactive | inactive | – |
| Clc1ccc(Cl)c(Cl)c1 | > 92 µM | inactive | inactive | inactive | – | – | inactive | inactive | inactive | inactive | inactive | 0.0505% and 0.0105% | inactive | inactive | inactive |
| CCCCOCC1CO1 (centres undefined) | > 92 µM | inactive | inactive | inactive | – | – | inactive | inactive | – | inactive | inactive | – | inactive | inactive | – |
| N#CC(Cl)(Cl)Cl | > 92 µM | inactive | inactive | inactive | inactive | inactive | – | – | – | inactive | inactive | 0.19% | – | inactive | inactive |
| CC(C)(C)OOC(=O)c1ccccc1 | > 92 µM | inactive | – | – | inactive | – | inactive | inactive | inactive | inactive | inactive | -1.19% and 0.23% | inactive | inactive | inactive |
| BrCC(Br)C1CCC(Br)C(Br)C1 (centres undefined) | > 92 µM | – | inactive | inactive | inactive | inactive | – | – | inactive | inactive | inactive | -0.172% | inactive | inactive | inactive |
| CC(C)OC(=O)Cc1ccccc1 | > 92 µM | inactive | – | inactive | inactive | inactive | inactive | inactive | inactive | inactive | inactive | – | inactive | – | inactive |
| O=[N+]([O-])/C=C/c1ccccc1 | – | – | – | – | 50.1 µM (active) | – | inactive | inactive | inactive | inactive | inactive | – | inactive | 50.1 µM (active) | 39.8 µM (active) |
| Cc1ccc(N)cc1Cl | > 92 µM | – | – | inactive | inactive | inactive | inactive | inactive | inactive | inactive | inactive | – | inactive | inactive | inactive |
| O=C(Cl)c1ccccc1F | > 92 µM | inactive | inactive | – | inactive | inactive | inactive | inactive | inactive | inactive | inactive | 4.83% | – | inactive | inactive |
| O=NN1CCCCC1 | > 92 µM | inactive | inactive | inactive | inactive | inactive | inactive | inactive | inactive | inactive | inactive | 1.05% | inactive | – | inactive |
| CC(C)(COCC1CO1)COCC1CO1 (centres undefined) | > 92 µM | inactive | inactive | inactive | – | inactive | inactive | inactive | – | – | – | -0.0471% | – | – | inactive |
